Results taken from the supplement of paper PMC10338343.
± gives the standard deviation. The full ranking holds about 8,200 sequences; the median of “pre-steady-state target cleavage rate” is about 0.024, and the highest 2% start at about 1.3. The entries come from a sample that favours the highest values as a whole.

System: MIWI (PIWIL1) piRISC loaded with L1MC piRNA (30 nt)
Assay: pre-steady-state target cleavage rate (min^-1); MIWI and MILI are mouse PIWI proteins and EfPiwi is from a freshwater sponge; tags in brackets are library labels; higher = faster piRNA-guided slicing of the target
Conditions: guide: L1MC piRNA 5'p-UAACUAAAUACUAUGCAAGCUGUAGGUCCU
Protocol: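 Cleave-'n-Seq: a library of target RNAs (target site embedded in constant flanks, ACAGCATTCCGCGTTAGTGATATCCG... 5' flank; DNA-blocked outside the site) at 0.1 nM was incubated with 1 nM active mouse MILI or MIWI piRISC (synthetic 5'-monophosphorylated piRNA guide) with or without 500 nM mouse GTSF1 at 33 °C for 1 min to 16 h. Uncleaved targets were sequenced and normalised to non-target controls, and the pooled three trials were fitted to a burst-and-steady-state model to give the pre-steady-state cleavage rate (min^-1; k3 is constrained to at most 1e-4). Sequence is the target site only; target names encode pairing extent (gX:gY) and contiguous / 1-mismatch / 2-mismatch / bulge geometry. Fits with R² ≤ 0 are excluded.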

[1] = auxiliary factor: 500 nM mouse GTSF1
[2] = auxiliary factor: none (no GTSF1)

| Sequence | pre-steady-state target cleavage rate [1] | pre-steady-state target cleavage rate [2] |
| --- | --- | --- |
| AGGACCUACAGGUAGCAUAGUAUUUAGUUA | 1.04 ± 0.054 | 0.00995 ± 0.0022 |
| UCGACCUACAGCUUGCAUAGUAUUGAGUUA | 0.499 ± 0.042 | 0.0477 ± 0.0089 |
| AGGACCUACAGCAUGCAUACUAUUUAGUUA | 0.39 ± 0.023 | 0.0205 ± 0.0035 |
| UCCUGGAACAGCUGCAUAGUAUUUAGUUA | 0.767 ± 0.044 | 0.00757 ± 0.0034 |
| UGGACCUACAGCUUGCAUAGUAUUUAGUUC [g2:g29:cont:t1C] | 1.14 ± 0.068 | 0.0625 ± 0.012 |
| UCCUGGAUCAGCAUUGCAUAGUAUUUAGUUA | 0.875 ± 0.036 | 0.0165 ± 0.0047 |
| AGGACCUACAGCUUGGAUAGUAUUAAGUUA | 0.722 ± 0.072 | 0.0226 ± 0.004 |
| UCCUGGAUCAGCUUGCAUAGUAUUUAGUUA [g2:g22:cont:t1A] | 1.36 ± 0.054 | 0.0516 ± 0.0097 |
| UCGACCUACAGCUUGCAUAGUAUUAAGAUA | 0.248 ± 0.029 | 0.00627 ± 0.0027 |
| UCGACCUACAGGCUUGCAUAGUAUUUAGUUA | 1.07 ± 0.045 | 0.07 ± 0.011 |
| AGGACCUACAGCUUGCAUAGUAUAUAGUAA | 0.493 ± 0.058 | 0.0216 ± 0.0048 |
| AGGACCUACAGCUUGCAUAGUAUUUAGUUU [g2:g30:cont:t1U] | 1.64 ± 0.079 | 0.165 ± 0.036 |
| UCCUGGUACAGCUUGCAUAGUUAAUAGAAA | 0.023 ± 0.0089 |  |
| AGGACCUUCAGCUUGCAUAGUAUUUAGUAA | 1.07 ± 0.079 | 0.0632 ± 0.012 |
| UCCUCCUACAGCUUGCAUAGUAUUGUAGUUA | 0.282 ± 0.054 | 0.00959 ± 0.0038 |
| UCCUGGAUGUGCAUGCAUAGUAUUUAGUAA | 0.0251 ± 0.0072 | 0.00346 ± 0.0025 |
| UCCACCAACAGCAUGCAUAGUAUUUAGUUA | 0.943 ± 0.032 | 0.0211 ± 0.0046 |
| UCCUCCUACAGCUUGCAUAGUUAAUAGAAA | 0.0486 ± 0.014 |  |
| UCGACGUACAGCUUGCAUUGUAUUUAGUUA | 0.883 ± 0.027 | 0.0351 ± 0.0076 |
| UGGACCAUCAGCUUGCAUAGUAUUUAGUAA | 1.05 ± 0.053 | 0.0577 ± 0.013 |
| UCCUGGAUCAGCUUGCAUAGUAUAUAGUAA | 0.458 ± 0.054 | 0.0134 ± 0.0052 |

| Sequence | pre-steady-state target cleavage rate [1] | pre-steady-state target cleavage rate [2] |
| --- | --- | --- |
| UCCUGGAUGAGCUUGCAUAGUAUUUUCUAA | 0.222 ± 0.052 |  |
| UGGACCUACAGCUUCGCAUAGUAUUUAGUUA | 1.43 ± 0.1 | 0.0229 ± 0.0062 |
| UCCUGGAUGAGAUUGCAUAGUAUUUAGUUA | 0.117 ± 0.011 | 0.00369 ± 0.0027 |
| UCCUGGAACAGCUUGCAUAGUACUUUAGUUA | 0.472 ± 0.036 | 0.00827 ± 0.0032 |
| UGGACCUAUCAGCUUGCAUAGUAUUUAGUUA | 1.48 ± 0.086 | 0.074 ± 0.016 |
| AGGACCUACAGCUAGCAUAGUAUUUAGUAA | 0.836 ± 0.073 | 0.0193 ± 0.0066 |
| UCCUGCAACAGCUUGCUUAGUAUUUAGUUA | 1.4 ± 0.097 | 0.0478 ± 0.013 |
| UCGACCUACAGCUUGCAUAGUUAUUUAGUUA | 0.0764 ± 0.016 | 0.00495 ± 0.0031 |
| UCGACCUACAGCUUGCAUAGUAUUUUGUUA | 0.921 ± 0.043 | 0.0471 ± 0.0091 |
| UGGACCUACAGCUAGCAUAGUAUUUAGUUA | 1.41 ± 0.074 | 0.0334 ± 0.0077 |
| UCCUGCUACAGCUAGGAUAGUAUUUAGUUA | 1.15 ± 0.12 | 0.006 ± 0.0018 |
| UCCUGCUACAGCUUGCUUAGUAUAUAGUUA | 0.404 ± 0.038 | 0.0128 ± 0.0044 |
| UCCACCUACAGCUUGCAUAGUAUCUUAGUUA | 0.709 ± 0.057 | 0.0225 ± 0.005 |
| UCCUGGUACACCUUGCAUAGUAUUUAGUAA | 0.334 ± 0.078 | 0.0104 ± 0.0044 |
| UCCUGGAUGAGCUUGCUUAGUUUUUAGUUA | 0.0242 ± 0.0064 | 0.00971 ± 0.0022 |
| AGGAGCUACAGCUUGGAUAGUAUUUAGUUA | 1.17 ± 0.081 | 0.0558 ± 0.0094 |
| UCCUGGUACAGAUUGCAUAGUAUUUAGUUA | 0.58 ± 0.071 | 0.0178 ± 0.0046 |
| UCCUCCUAGAGCUUGCUUAGUAUUUAGUUA | 1.04 ± 0.059 | 0.0213 ± 0.0041 |
| AGGACCUACAGCUUGCAUAGUAUUUAGUUC [g2:g30:cont:t1C] | 0.664 ± 0.055 | 0.0568 ± 0.01 |
| UGGACGUACAGCUUGCUUAGUAUUUAGUUA | 1.37 ± 0.069 | 0.0454 ± 0.0082 |
| UCGACCUACACGUUGCAUAGUAUUUUCAAA | 0.224 ± 0.036 |  |

| Sequence | pre-steady-state target cleavage rate [1] | pre-steady-state target cleavage rate [2] |
| --- | --- | --- |
| UCCUGGAUGUCGAACCAUAGAUUUAGUUA | < 0.0001 |  |
| UCCUGGUACACGUUGCAUAGUAUUUUCAAA | 0.0245 ± 0.013 |  |
| AGCACCUACAGCUUGCUUAGUAUUUAGUUA | 0.978 ± 0.079 | 0.0389 ± 0.0089 |
| UCCUGGAACAGGUUGCAUAGUUUUUAGUUA | 0.167 ± 0.016 | 0.0162 ± 0.0044 |
| UCCUGGAUCAGCUUGCAUAGUAUUUAGUA | 0.838 ± 0.043 | 0.0119 ± 0.0038 |
| UGGACCAACAGCUUGCAAAGUAUUUAGUUA | 1.38 ± 0.062 | 0.0368 ± 0.0072 |
| UGGACCAACAGCUUGCAUAGUAUUUAGUUA | 1.35 ± 0.047 | 0.0769 ± 0.013 |
| AGGACCUACAGCUUGCAAUGUAUUUACAAA | 0.0775 ± 0.019 |  |
| UCCUGGAUCUGCAUGCAUAGUAUUUAGUUA | 0.204 ± 0.024 | 0.00439 ± 0.002 |
| UGGACCUACAGCUUGCAUAGUAUUUAGUGA | 1.12 ± 0.064 | 0.0575 ± 0.011 |
| UCGACCAACUGCUUGCAUAGUAUUUAGUUA | 1.43 ± 0.041 | 0.0724 ± 0.012 |
| UGGACCUACAGGUUGCAAAGUAUUUAGUUA | 1.33 ± 0.082 | 0.02 ± 0.0043 |
| UCGACCUACAGCUUGCAAAGUAUUUAGUAA | 0.99 ± 0.053 | 0.0245 ± 0.0048 |
| UCCUGGAUCAGCUUGCAUAGUAUUUAGUUG [g2:g22:cont:t1G] | 1.05 ± 0.12 | 0.0362 ± 0.0084 |
| AGGACCUACAGCUUGCAUAGUAUUUAAUUA | 0.357 ± 0.033 | 0.0325 ± 0.0055 |
| UCCUCCUACAGCUUGCAUAGUAAUUAGUAA | 0.347 ± 0.039 | 0.0074 ± 0.0022 |
| UGGACCUACAGCUUGCAUAUUAUUUAGUUA | 1.71 ± 0.12 | 0.0442 ± 0.0088 |
| UCCUGCUACAGCUUGCAUAGAAAUUAGUUA | 0.2 ± 0.021 | 0.00609 ± 0.0021 |
| UCGACCUAUCAGCUUGCAUAGUAUUUAGUUA | 1.61 ± 0.06 | 0.0851 ± 0.018 |
